# Measurements as given in PubChem BioAssay (Tox21).
# Results filed as inconclusive are left out. A call without a number means that no potency is given here. Where a structure was tested more than once in an assay, its records may differ in their call. Activity calls are given as the source filed them. Unless noted, calls follow the shape of the full dose curve.
# Legend:
# [1] = qHTS assay to identify small molecule antagonists of the vitamin D receptor (VDR) signaling pathway - cell viability counter screen (AID 743225; active = well fitted curve in the direction sought with a large enough effect in the repeat runs; an effect the other way counts as inactive or inconclusive; also: nearly all actives have a fitted effect of over 50% in size)
# In short: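 HEK293T VDR-bla; cpd + 1a,25-(OH)2D3 3 nM final, 16 h 37C/5% CO2; B/G FRET substrate 2 h RT; then CellTiter-Glo 30 min RT, luminescence.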
# [2] = qHTS assay to identify small molecule agonists of the endoplasmic reticulum stress response signaling pathway (AID 1159516; active = well fitted activation curve with a large enough effect in the signal ratio in the repeat runs, not every such curve was filed as active; the % refers to the signal ratio)
# In short: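 Reporter HeLa cells (ESRE-beta-lactamase) underwent 5 hr compound incubation at 37 C and 5% CO2 in quantitative HTS format. Detection followed 2 hr of FRET substrate loading at room temperature.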
# [3] = qHTS assay to identify small molecule agonists of the endoplasmic reticulum stress response signaling pathway - cell viability counter screen (AID 1159517);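 also: HeLa cells carrying an ER stress response element beta-lactamase reporter; series mostly up to about 61 µM; nearly all actives have a fitted effect of over 50% in size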
# In short: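 Cells, HeLa ESRE-bla; density, 1,500/well; dosing, 5 hr at 37 C, 5% CO2; readout, CellTiter-Glo luminescence after 30 min RT.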
# [4] = qHTS assay to identify small molecule antagonists of the retinoid-related orphan receptor gamma (ROR-gamma) signaling pathway - cell viability counter screen (AID 1159520; active = well fitted curve in the direction sought with a large enough effect in the repeat runs; an effect the other way counts as inactive or inconclusive; also: nearly all actives have a fitted effect of over 50% in size)
# In short: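 Cytotoxicity was read from cellular ATP (CellTiter-Glo luminescence) after 16 hr at 37 C with 1 uM doxycycline induction. The inducer was added 2 hr after compound transfer to Tet-on ROR gamma CHO cells.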
# [5] = target: Retinoic acid receptor RXR-alpha (Homo sapiens) (UniProt P19793); assay: qHTS assay to identify small molecule agonists of the RXR signaling pathway (AID 1159527); also: nearly all actives have a fitted effect of over 35% in size
# Retinoic acid receptor RXR-alpha (Homo sapiens), sequence (P19793 whole entry, looked up): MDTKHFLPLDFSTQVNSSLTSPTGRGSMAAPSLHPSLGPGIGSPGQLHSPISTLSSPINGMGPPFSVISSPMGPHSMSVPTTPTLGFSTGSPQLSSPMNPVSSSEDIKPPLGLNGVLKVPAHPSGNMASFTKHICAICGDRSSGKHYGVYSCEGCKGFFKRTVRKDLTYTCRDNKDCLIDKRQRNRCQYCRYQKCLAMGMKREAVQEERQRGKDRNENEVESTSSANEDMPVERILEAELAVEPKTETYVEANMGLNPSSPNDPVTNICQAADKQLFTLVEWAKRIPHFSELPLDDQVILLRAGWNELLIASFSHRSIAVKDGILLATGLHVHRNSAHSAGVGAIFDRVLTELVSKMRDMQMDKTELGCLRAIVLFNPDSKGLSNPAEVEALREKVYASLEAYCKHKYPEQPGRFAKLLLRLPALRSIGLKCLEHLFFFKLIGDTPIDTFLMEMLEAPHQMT
# In short: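 Cells plated at 2,000/well, rested 5 hr at 37 C, pin-dosed with DMSO compound solutions, incubated 16 hr, then loaded with B/G FRET substrate for 2 hr at RT before dual-emission fluorescence reading.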
# [6] = target: Nuclear receptor ROR-gamma (Homo sapiens) (UniProt P51449); assay: qHTS assay to identify small molecule antagonists of the retinoid-related orphan receptor gamma (ROR-gamma) signaling pathway (AID 1159521; active = well fitted curve in the direction sought with a large enough effect in the repeat runs; an effect the other way counts as inactive or inconclusive; also: nearly all actives have a fitted effect of over 50% in size; also: potency is read from the fitted curve at half-maximal effect)
# In short: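 Cells were plated, rested 4 h at 37 C, exposed to compounds for 2 h, then given 1 uM final doxycycline hyclate to induce RORγ expression. After 16 h, ONE-Glo luminescence from the ROR response element reporter was measured.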
# [7] = qHTS assay to identify small molecule agonists of the AP-1 signaling pathway - cell viability counter screen (AID 1159525); also: nearly all actives have a fitted effect of over 55% in size
# In short: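 Luminescent ATP readout (Cell Titer Glo, 30 min RT), normalised to DMSO and tetra n-octyl ammonium bromide controls. Cells were ME-180 AP-1-bla in 0.5% dialyzed FBS Opti-MEM, with a 5 h, 37 °C compound exposure.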
# [8] = qHTS assay to identify small molecule agonists of the AP-1 signaling pathway (AID 1159526)
# [9] = qHTS assay to identify small molecule agonists of the vitamin D receptor (VDR) signaling pathway - cell viability counter screen (AID 743224; active = well fitted curve in the direction sought with a large enough effect in the repeat runs; an effect the other way counts as inactive or inconclusive)
# In short: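 Here cell health was gauged by luminescent ATP detection (CellTiter-Glo, 30 min RT) in VDR-bla cells that had been incubated with test compounds for 16 h at 37C and 5% CO2.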
SMILES,Potency [1],Potency [2],Potency [3],Potency [4],Potency [5],Potency [6],Potency [7],Potency [8],Potency [9]
COc1ccc(-c2coc3cc(O)cc(O)c3c2=O)cc1,inactive,inactive,inactive,inactive,inactive,,,,
CC1(C)C(C=C(Cl)Cl)C1C(=O)OCc1cccc(Oc2ccccc2)c1 (stereo not given),inactive,inactive,inactive,inactive,inactive,54.1 µM (active) and inactive,inactive,inactive,
CCCCCC1C(=O)CCC1CC(=O)OC (stereo not given),,inactive,inactive,inactive,inactive,,inactive,inactive,inactive
Oc1ccc(C(c2ccc(O)cc2)C(Cl)(Cl)Cl)cc1,,inactive,inactive,inactive,,,inactive,inactive,
CC(C)(C)c1cccc(C(C)(C)C)c1O,inactive,inactive,inactive,inactive,,,inactive,inactive,inactive
O=C(O)c1ccc(O)cc1,inactive,inactive,inactive,inactive,inactive,inactive,inactive,inactive,
CC1(C)OC(=O)NC1=O,inactive,inactive,inactive,inactive,inactive,,inactive,inactive,
O=C(O)COCCN1CCN(C(c2ccccc2)c2ccc(Cl)cc2)CC1 (stereo not given),inactive,inactive,inactive,inactive,inactive,,inactive,inactive,inactive
IC(I)I,inactive,inactive,inactive,inactive,inactive,,inactive,,inactive
Nc1cc([N+](=O)[O-])ccc1C(=O)O,inactive,inactive,inactive,inactive,inactive,inactive,inactive,inactive,inactive
COCCOCCOCCO,inactive,inactive,inactive,inactive,inactive,inactive,inactive,inactive,inactive
